Calls of active or inactive are those of the source. Rule for the calls: active = hit-call score of the fitted dose curve at least 0.9, where 1 is the maximum; inactive = score below 0.9.

Results on seven compounds are retold here after PubChem BioAssay (EPA / NIEHS).

Read-out in assay [1]: Human Leukocyte Antigen - DR isotype (HLADR), HLA-DRA (gene 3122)
The experiment in a line: BSK_CASM3C_HLADR: BioMAP Diversity Plus: CASM3C Assay for Human Leukocyte Antigen - DR isotype (HLADR) Biomarker Activity (AID 2283043).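 Note: cell-surface HLA-DR protein level quantified by ELISA.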 As to conditions: primary human coronary artery smooth muscle cells; actives raise or lower the signal.

Read-out in assay [2]: Macrophage colony-stimulating factor (MCSF), CSF1 (gene 1435)
The assay can be described thus: BSK_CASM3C_MCSF: BioMAP Diversity Plus: CASM3C Assay for Macrophage colony-stimulating factor (MCSF) Biomarker Activity (AID 2283044).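 Note: M-CSF protein amount quantified by ELISA after 24 h exposure.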 As to conditions: primary human coronary artery smooth muscle cells; actives raise or lower the signal.

Read-out in assay [3]: Low-density lipoprotein receptor (LDLR), LDLR (gene 3949)
The assay can be described thus: BSK_CASM3C_LDLR: BioMAP Diversity Plus: CASM3C Assay for Low-density lipoprotein receptor (LDLR) Biomarker Activity (AID 2283045).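 Note: LDLR protein level on the cell surface quantified by ELISA.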 The note with it: primary human coronary artery smooth muscle cells; actives raise or lower the signal.

Read-out in assay [4]: Monocyte Chemoattractant Protein-1 (MCP1), CCL2 (gene 6347)
The assay can be described thus: BSK_CASM3C_MCP1: BioMAP Diversity Plus: CASM3C Assay for Monocyte Chemoattractant Protein-1 (MCP1) Biomarker Activity (AID 2283046).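 Note: MCP-1 level quantified by ELISA 24 h after dosing.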 The note with it: primary human coronary artery smooth muscle cells; actives raise or lower the signal.

The nature of assay [5]: BSK_CASM3C_Proliferation: Cell Proliferation Assessment in the BioMAP Diversity Plus: CASM3C Assay (AID 2283047).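 Note: sulforhodamine B total protein stain as relative cell number at 560 nm; sub-confluent cells exposed 48 h before staining; fitted both ways against DMSO so gain or loss of cell number.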 The note with it: primary human coronary artery smooth muscle cells.
Read-out in assay [6]: Monokine induced gamma interferon (MIG), CXCL9 (gene 4283)
The assay can be described thus: BSK_CASM3C_MIG: BioMAP Diversity Plus: CASM3C Assay for Monokine induced gamma interferon (MIG) Biomarker Activity (AID 2283048).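 Note: MIG protein level measured by ELISA.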 The note with it: primary human coronary artery smooth muscle cells; actives raise or lower the signal.

Read-out in assay [7]: serum amyloid A (SAA), SAA1 (gene 6288)
The assay can be described thus: BSK_CASM3C_SAA: BioMAP Diversity Plus: CASM3C Assay for serum amyloid A (SAA) Biomarker Activity (AID 2283049).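 Note: SAA protein level quantified by ELISA.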 The note with it: primary human coronary artery smooth muscle cells; actives raise or lower the signal.

The nature of assay [8]: BSK_CASM3C_SRB: Viability Assessment in the BioMAP Diversity Plus: CASM3C Assay (AID 2283050).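 Note: cells exposed to compound for 24 h.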 As to conditions: primary human coronary artery smooth muscle cells.
Read-out in assay [9]: Thrombomodulin, THBD (gene 7056)
The assay can be described thus: BSK_CASM3C_Thrombomodulin: BioMAP Diversity Plus: CASM3C Assay for Thrombomodulin Biomarker Activity (AID 2283051).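 Note: thrombomodulin protein level measured by ELISA 24 h after dosing.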 The note with it: primary human coronary artery smooth muscle cells; actives raise or lower the signal.

Read-out in assay [10]: Tissue Factor, F3 (gene 2152)
The experiment in a line: BSK_CASM3C_TissueFactor: BioMAP Diversity Plus: CASM3C Assay for Tissue Factor Biomarker Activity (AID 2283052).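 Note: cell surface tissue factor protein level read by ELISA.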 As to conditions: primary human coronary artery smooth muscle cells; actives raise or lower the signal.

Read-out in assay [11]: Urokinase-type plasminogen activator receptor (uPAR), PLAUR (gene 5329)
The experiment in a line: BSK_CASM3C_uPAR: BioMAP Diversity Plus: CASM3C Assay for Urokinase-type plasminogen activator receptor (uPAR) Biomarker Activity (AID 2283054).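 Note: cell-surface uPAR protein level quantified by ELISA.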 As to conditions: primary human coronary artery smooth muscle cells; actives raise or lower the signal.

Read-out in assay [12]: Vascular cell adhesion molecule 1 (VCAM1), VCAM1 (gene 7412)
The assay can be described thus: BSK_CASM3C_VCAM1: BioMAP Diversity Plus: CASM3C Assay for Vascular cell adhesion molecule 1 (VCAM1) Biomarker Activity (AID 2283055).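 Note: VCAM-1 protein level quantified by ELISA on the cells.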 As to conditions: primary human coronary artery smooth muscle cells; actives raise or lower the signal.

Read-out in assay [13]: Collagen III, COL3A1 (gene 1281)
The experiment in a line: BSK_hDFCGF_CollagenIII: BioMAP Diversity Plus: hDFCGF Assay for Collagen III Biomarker Activity (AID 2283056). As to conditions: primary human foreskin fibroblasts; actives raise or lower the signal. The essentials: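 Human foreskin fibroblast primary cultures sampled 24 h after dosing; Collagen III quantified by ELISA. Signal fitted bidirectionally against DMSO baseline.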

Read-out in assay [14]: Interleukin-8 (IL8), CXCL8 (gene 3576)
The experiment in a line: BSK_hDFCGF_IL8: BioMAP Diversity Plus: hDFCGF Assay for Interleukin-8 (IL8) Biomarker Activity (AID 2283058). The note with it: primary human foreskin fibroblasts; actives raise or lower the signal. The essentials:
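Primary human foreskin fibroblasts (hDFCGF system) dosed with chemical; IL-8 measured by ELISA 24 hours later. Bidirectional curve fitting relative to DMSO baseline; cytotoxicity tracked in parallel cultures by SRB total protein staining.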

A short description of assay [15]: BSK_hDFCGF_Proliferation: Cell Proliferation Assessment in the BioMAP Diversity Plus: hDFCGF Assay (AID 2283059).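 Note: curves fitted for both rise and fall of signal versus DMSO baseline.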 The note with it: primary human foreskin fibroblasts. A digest of the protocol:
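Primary human foreskin fibroblasts, sub-confluent; […]; 10% TCA fix, 0.1% SRB stain, A560 total protein. Gain/loss fitted bidirectionally vs DMSO control.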

Read-out in assay [16]: Macrophage colony-stimulating factor (MCSF), CSF1 (gene 1435)
The experiment in a line: BSK_hDFCGF_MCSF: BioMAP Diversity Plus: hDFCGF Assay for Macrophage colony-stimulating factor (MCSF) Biomarker Activity (AID 2283060). The note with it: primary human foreskin fibroblasts; actives raise or lower the signal. The essentials:
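Human foreskin fibroblast primary cultures; M-CSF measured by ELISA 24 hours after chemical dosing. Bidirectional fitting relative to DMSO, with overt cytotoxicity tracked by parallel SRB total-protein staining (0.1% SRB, 10% TCA fixation, 560 nm).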

The nature of assay [17]: BSK_hDFCGF_SRB: Viability Assessment in the BioMAP Diversity Plus: hDFCGF Assay (AID 2283061).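 Note: cells exposed to compound for 24 h before the read.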 As to conditions: primary human foreskin fibroblasts. A digest of the protocol:
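Human foreskin fibroblasts in 96-well plates were treated 24 h. Total protein was measured by 0.1% SRB staining after 10% TCA fixation, read at 560 nm. Data were fitted bidirectionally against DMSO.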

Read-out in assay [18]: Interferon-gamma inducible Protein 10 (IP10), CXCL10 (gene 3627)
The assay can be described thus: BSK_hDFCGF_IP10: BioMAP Diversity Plus: hDFCGF Assay for Interferon-gamma inducible Protein 10 (IP10) Biomarker Activity (AID 2283053). The note with it: primary human foreskin fibroblasts; actives raise or lower the signal. The essentials:
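IP-10 levels, quantified by ELISA, are taken from human foreskin fibroblast cultures 24 h after chemical treatment, with DMSO serving as negative control and baseline for bidirectional analysis.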

Read-out in assay [19]: TIMP metallopeptidase inhibitor 1 (TIMP1), TIMP1 (gene 7076)
The experiment in a line: BSK_hDFCGF_TIMP1: BioMAP Diversity Plus: hDFCGF Assay for TIMP metallopeptidase inhibitor 1 (TIMP1) Biomarker Activity (AID 2283062). As to conditions: primary human foreskin fibroblasts; actives raise or lower the signal. A digest of the protocol:
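Human foreskin fibroblast primary cultures dosed for 24 h; secreted/surface TIMP-1 quantified by ELISA. Bidirectional curve fitting against DMSO baseline; cytotoxicity tracked in parallel cultures by SRB total-protein staining.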

Read-out in assay [20]: Epidermal growth factor receptor (EGFR), EGFR (gene 1956)
The experiment in a line: BSK_hDFCGF_EGFR: BioMAP Diversity Plus: hDFCGF Assay for Epidermal growth factor receptor (EGFR) Biomarker Activity (AID 2283057). As to conditions: primary human foreskin fibroblasts; actives raise or lower the signal. A digest of the protocol: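 Measured by ELISA: EGFR levels on primary human foreskin fibroblasts 24 h after chemical treatment, analysed relative to DMSO with bidirectional fitting.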

Take `OCCOCCOCCO`: the outcome in assay [1], in [2], in [3], in assay [4], in assay [5] and in [6] was inactive. Further, the result in assay [7], in assay [8], in assay [9], in [10], in [11] and in assay [12] was inactive. In addition, the outcome in assay [13], in [14], in [15], in assay [16] and in [17] was inactive.
One may read the AC50 as the concentration giving half of the maximal activity seen. Turning to `CCn1nc(C)c2c1C(=O)NCC(c1ccc(O)cc1)=N2`, the outcome in assay [1], in assay [3], in assay [4], in [6], in assay [7] and in [8] was inactive. Besides, the result in [9], in assay [10], in assay [18], in assay [12], in assay [14] and in [17] was inactive. In addition, the outcome in assay [19] was inactive. Also, the AC50 in assay [2] is 2510 nM (active); in assay [5], 10000 nM (active); in assay [11] it was 8180 nM (active); in assay [15], 11000 nM (active); in assay [16], 3970 nM (active).
`NCC(F)(F)C(F)(F)C(F)(F)C(F)(F)F`: the result in assay [1], in assay [2], in assay [3], in [4], in assay [5] and in assay [6] was inactive. For the same compound, the outcome in assay [7], in assay [8], in [9], in assay [10], in [18] and in assay [11] was inactive. Further, the outcome in [12], in assay [14], in [15], in assay [16], in assay [17] and in assay [19] was inactive.
As for `C[C@]12C=CC(=O)C=C1CC[C@H]1[C@@H]3C[C@@H](O)[C@](O)(C(=O)CO)[C@@]3(C)C[C@H](O)[C@@]12F`, the AC50 is 148 nM (active) in assay [1]; 417 nM (active) in assay [2]; 148 nM (active) in assay [4]; 354 nM (active) in [7]; 3970 nM (active) in [9]; 149 nM (active) in [10]. In addition, the values for the AC50 in assay [15] and in [16] were 818 nM (active) and 580 nM (active), respectively. Further, the outcome in assay [3], in assay [5], in assay [6], in assay [8], in assay [11] and in assay [12] was inactive. Also, the outcome in assay [13], in assay [20], in [14], in assay [17] and in assay [19] was inactive.
Consider `O=C(O)c1ccc2c(c1)nc(C(=O)NC1CCN(C3CC3)CC1)n2Cc1cc(-c2ccc(Cl)s2)on1`, for which the outcome in assay [1], in assay [2], in [3], in [4], in assay [5] and in assay [6] was inactive. The result in [7], in [8], in assay [9], in assay [10], in assay [18] and in assay [11] was inactive. Also, the outcome in assay [12], in assay [20], in assay [14], in assay [15], in assay [17] and in [19] was inactive.
Take `CCCCCCCC1CCC(=O)O1` (centres undefined): the result in [1], in assay [2], in assay [3], in [4], in assay [5] and in [6] was inactive. Besides, the outcome in assay [7], in assay [8], in [9], in [10], in [11] and in [12] was inactive. The result in assay [13], in assay [20], in [14], in [15] and in assay [17] was inactive.
With `CC(C)C(=O)Nc1ccc([N+](=O)[O-])c(C(F)(F)F)c1`, the outcome in [1], in assay [2], in [4], in [5], in [6] and in assay [7] was inactive. Moreover, the result in assay [8], in assay [9], in [10], in [18], in [11] and in assay [12] was inactive. Also, the result in [20], in [14], in assay [15] and in [17] was inactive. Besides, in assay [3], the AC50 was 4780 nM (active).
